Experimental findings from PubChem BioAssay AID588398 (Broad Institute, 2011) are described below.

Out of some 1,200 compounds screened, about 110 (9.2%) were called active. Not shown: some 8% with an inconclusive outcome. Only a sample is shown. Potency and affinity values are given separately. A number with no mark means an inactive call.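 Rule for the calls: active = pathway reporter half-maximal dose under half the control reporter's, or control reporter unaffected while pathway reporter is inhibited; inconclusive = either signal flat at 30 to 70% inhibition or poorly fitted; inactive = the rest.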

This assay in a line: LMP1 TES1 pathway selectivity over dsRED control – imaging, HEK293T, dual-color eGFP/dsRED, cherry-picks, selectivity assay for LMP1 NF-kB inhibitor project, dose response (AID 588398).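 Note: 0% = median of neutral control wells and -100% = median of MG132 positive control wells.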 The settings on record: 48 h; HEK293T Tet-On dsRED counter-screen channel, at 19.5 µM (top of the series); activity change, negative = inhibition: at the top concentration.
For the compound `COc1cc(/C=N/NC(=S)Nc2cccc(C(=O)O)c2)ccc1O`, the “activity change, negative = inhibition” value was 4.99%. Still for that read-out and setting: the value for `O=C(Nc1ccc(C(=O)N2CCOCC2)cc1)Nc1cccc(C(F)(F)F)c1` was -84.7%; that for `O=C(NC1=NCCS1)c1cc2ccccc2o1` was -20.6%; that for `COc1cc2c(cc1OC)-c1cc(Nc3ccc4c(c3)OCCO4)nc(=O)n1CC2` was 3.53%. On the same count and under the same terms, the value for `COc1ccccc1-n1c(-c2ccccc2)n[nH]c1=S` was -2.33%; that for `COc1ccc(/C(CC2OC(=O)c3ccccc32)=N\NC(N)=O)cc1` (centres undefined) was 9.72%.

Consider `COc1ccc(N/N=C/c2c(C(=O)O)ccc3ccccc23)cc1`, for which the “activity change, negative = inhibition” value is -82.7%. Regarding `COc1ccccc1C=NN=Cc1ccccc1O`, the “activity change, negative = inhibition” value is 11.8%. For `O=C(Nc1ccc(F)c(F)c1)C1CCCCC1`, the “activity change, negative = inhibition” value was -0.709%.

Take `CCCSc1ccc([C@@H]2[C@H]3C(=O)N(C)C(=O)[C@H]3[C@]3(C(=O)OC)CCCN23)cc1OC`: the “activity change, negative = inhibition” value is 2.29%. On to `CC[C@]1(C(=O)OC)[C@H]2C(=O)N(Cc3ccccc3)C(=O)[C@H]2[C@H]2CN=C(SCc3ccc(Cl)cc3)N21`, for which the “activity change, negative = inhibition” value was -97.1%.

Consider `COc1ccc(-n2c(C)c(C(C)=O)c3cc(OC(C)=O)ccc32)cc1`, for which the “activity change, negative = inhibition” value was -87.7%. The same measure, in the same setting: in the case of `O=C(C1CCCCC1)N1CCN(c2ccnc3cc(Cl)ccc23)CC1` it was -8.83%; in that of `COc1ccc(S(=O)(=O)N2CCC(C(=O)NC3CC3)CC2)cc1OC`, 2.11%; in that of `C[n+]1c2n(c3ccccc31)N=C(c1cc(C(C)(C)C)c(O)c(C(C)(C)C)c1)CS2`, -79%. Still for that read-out and setting: the value for `CC(=NNc1nc2ccccc2s1)c1ncccn1` was -99.9%; that for `CC(=NNc1nc2ccccc2o1)c1ncccn1` was -91.1%; that for `Brc1cccc(-c2cnco2)c1` was 18.5%.

Take `COc1ccccc1NC(=O)C(=O)N/N=C(\C)CC(=O)Nc1ccccc1C(F)(F)F`: the “activity change, negative = inhibition” value was 7.02%.

On to `COc1ccc(NC(=O)Cn2nnc(C(=O)NCc3ccccc3)c2N)c(OC)c1`, for which the “activity change, negative = inhibition” value was 114%. Still for that read-out and setting: in the case of `COC(=O)c1cccc(COC(=O)c2ccccc2NC(=O)c2ccco2)c1` it was 0.293%; in that of `Cn1c(=O)c2c(nc(NCc3ccco3)n2C/C=C/c2ccccc2)n(C)c1=O`, -18.9%. Same read-out and setting: in the case of `O=C(CCS(=O)(=O)c1ccccc1)Nc1nccs1` it was -25.5%; in that of `Oc1c(N=NC(=S)Nc2ccccc2F)c2ccccc2n1Cc1cccc(Cl)c1`, 19.5%.

As for `CCCCCCNC(=O)O[C@]12C[C@@H](C(=O)OC)[C@@H](C(=O)OC)C[C@@]1(O)CN(S(=O)(=O)c1ccc(C)cc1)C2`, the “activity change, negative = inhibition” value was -4.81%. Turning to `CCN1CCN(Cc2ccc(NC(=O)c3ccc(C)c(NC(=O)c4ccno4)c3)cc2C(F)(F)F)CC1`, the compound was called inactive. For the compound `Oc1c(N=NC(=S)Nc2ccccc2F)c2ccccc2n1Cc1ccc(F)cc1`, the “activity change, negative = inhibition” value is 11.3%. As for `CCCN(CC)c1ncnc2[nH]ncc12`, the “activity change, negative = inhibition” value was -85.4%. Still for that read-out and setting: in the case of `Cc1ccccc1-n1nc(C)c2cc(C(=O)NC3CC3)sc21` it was 16.1%; in that of `Cc1ccc(N2C(=O)c3ccccc3C2Nc2cccnc2)nc1` (centres undefined), 10.4%; in that of `O=C(c1ccc(C#CC2(O)CCCCC2)cc1)N1CCN(C(c2ccccc2)c2ccccc2)CC1`, -14.9%.

With `COc1ccc(C(c2c(C)n(C)n(-c3ccccc3)c2=O)c2c(C)n(C)n(-c3ccccc3)c2=O)c(OC)c1OC`, the “activity change, negative = inhibition” value is 6.3%.

Turning to `Cc1ccccc1C(=O)NC(=S)Nc1ccc(N2CCN(C(=O)c3ccccc3)CC2)cc1`, the “activity change, negative = inhibition” value was 3.02%. `COc1cccc(/C=N\NC(=O)c2ccc(C)nc2)c1`: the “activity change, negative = inhibition” value was 1.79%. With `O=C(N/N=C/c1c(O)ccc2ccccc12)c1cccnc1`, the “activity change, negative = inhibition” value was -94.7%. Still for that read-out and setting: the value for `CC(CN1CCCCC1)OC(=O)c1ccc2c(c1)OCO2` (centres undefined) was -1.2%. Same read-out and setting: in the case of `N=C1S/C(=C\c2ccccc2)C(=O)N1c1ccc(F)cc1` it was 5.19%; in that of `CN(C)S(=O)(=O)c1cccc(NC(=O)c2n[nH]c(=O)c3ccccc23)c1`, 7.35%; in that of `Cc1c(NC(=O)c2cc(-c3cccs3)nc3ccccc23)c(=O)n(-c2ccccc2)n1C`, 26.4%. Same read-out and setting: in the case of `CCOc1ccc(-c2cc(C(=O)N/N=C/c3ccc(O)cc3)c3ccccc3n2)cc1` it was 112%; in that of `Cc1ccc(-c2cc(C(=O)N/N=C/C=C/c3ccco3)c3ccccc3n2)cc1C`, 79.6%.

With `O=[N+]([O-])c1cccc(-c2ccc(/C=N/Nc3nc(N4CCCCC4)nc(N4CCCCC4)n3)o2)c1`, the “activity change, negative = inhibition” value was 41.5%. In the case of `O=C(COC(=O)c1ccc(S(=O)(=O)NCc2ccco2)cc1)Nc1ccc(Cl)cn1`, the “activity change, negative = inhibition” value was 12.5%. Same read-out and setting: the value for `CCOC(=O)/C=C(\C)Sc1cc(=O)oc2ccccc12` was -97.8%; that for `COc1ccc([C@H]2N[C@]3(CCCN(Cc4ccco4)C3=O)[C@H]3C(=O)N(Cc4ccccc4)C(=O)[C@@H]23)cc1` was 0.261%; that for `Cc1ccc(NC(=O)NNS(=O)(=O)c2ccc(Br)cc2)cc1` was -10.6%. Take `CCN(Cc1ccncc1)C(=O)CCc1ccccc1`: the “activity change, negative = inhibition” value is 29.2%. Same read-out and setting: in the case of `Cc1c(/C(O)=C2/C(=O)C(=O)N(CCN3CCOCC3)C2c2ccccn2)cnn1-c1ccccc1` (centres undefined) it was 0.373%; in that of `COC(=O)CCCC[C@@H]1SC[C@@H](NC(=O)OC)[C@@H]1NC(=O)OC`, 19.4%; in that of `CN=C1S/C(=C\c2ccc(O)c(Br)c2)C(=O)N1C`, 7.27%. Same read-out and setting: in the case of `C#CCN(C[C@@H]1[C@@H](OC(=O)NCC2CCCCC2)[C@@H](OC(=O)NCC2CCCCC2)Cn2c(=O)ccc(=O)n21)S(=O)(=O)c1ccc(C)cc1` it was -99.9%; in that of `O=C(NOCc1ccccc1)c1ccc(Cl)cc1Cl`, -18%; in that of `S=C(NCC1CCCCC1)Nc1ccc(Oc2ccccc2)cc1`, 14.5%. On to `COc1ccc(C(=O)CN(CCC(=O)O)S(=O)(=O)c2ccc([N+](=O)[O-])cc2)cc1`, for which the “activity change, negative = inhibition” value is 1.46%.

Consider `CCN(CC(=O)NCc1ccc(F)cc1)CC(=O)Nc1cc(S(=O)(=O)N(C)C)ccc1C`, for which the “activity change, negative = inhibition” value is -15.9%. Consider `O=C(Nc1ccc(N2CCOCC2)cc1)c1cn2ccccc2n1`, for which the “activity change, negative = inhibition” value is -2.87%.

Turning to `Cc1sc2ncnc(N3CCC(C(=O)Nc4ccccc4C(C)(C)C)CC3)c2c1C`, the “activity change, negative = inhibition” value was -6.18%.

Take `C=CCn1c(O)c(N=NC(=S)Nc2ccccc2C)c2cc(S(=O)(=O)N3CCOCC3)ccc21`: the “activity change, negative = inhibition” value is 43.7%. Take `Cc1cccc(NC(=S)N=Nc2c(O)n(C)c3ccc(S(=O)(=O)N4CCOCC4)cc23)c1`: the “activity change, negative = inhibition” value was 20.2%. The same measure, in the same setting: the value for `CN1C(=O)C(CC(=O)NC2CCCCC2)SC1=Nc1ccccc1` (centres undefined) was -4.39%; that for `COc1ccc(-c2ccc3c(c2)S(=O)(=O)c2cccc(C(=O)NCc4cc(C)oc4C(F)(F)F)c2C3=O)cc1OC` was 6.54%. Regarding `Cc1ccc(C(=O)Nc2cccc(C(F)(F)F)c2)cc1NC(=O)c1ccno1`, the compound was called inactive. With `COc1cccc(C(=O)Nc2nc3ccccc3[nH]2)c1`, the “activity change, negative = inhibition” value is 31.9%. Same read-out and setting: the value for `CCOc1ccc(/C=N/Nc2cc(N3CCOCC3)ncn2)c(O)c1` was -12.3%; that for `Cn1cccc1CC(=O)NNC(=S)Nc1ccccc1Cl` was -1.27%; that for `COC(=O)C1=C(C)N(CCCC(=O)O)C(=O)NC1c1cccc(Cl)c1Cl` (centres undefined) was -6.66%. Same read-out and setting: in the case of `COc1cc2cc(C(=O)N3CCN(c4ccccc4OC)CC3)[nH]c2cc1OC` it was 0.636%; in that of `CCN(C(=O)c1cccc(NC(=O)c2ccccc2)c1)C1CCCCC1`, 56.7%.

With `O=C(Nc1cccc(C(=O)O)c1)Nc1ccccc1Cl`, the “activity change, negative = inhibition” value was 25.4%. The same measure, in the same setting: the value for `N=c1c(-c2nc3ccccc3[nH]2)cc(C(=O)c2cccs2)nn1-c1ccccc1` was 18.5%; that for `CCCCCC(=O)N1CCN(c2ccc(C(C)=O)cc2F)CC1` was 12.2%. For the compound `Cc1ccc(-c2csc(=Nc3cccnc3)n2CCCn2ccnc2)cc1C`, the “activity change, negative = inhibition” value is -85.9%. Still for that read-out and setting: the value for `COc1cc(/C=C(\C#N)c2ccccn2)ccc1OCc1ccccc1Cl` was 9.75%. Take `Cc1cc(/C=C2\Cc3ccccc3C2=O)c(C)n1-c1ccccc1`: the “activity change, negative = inhibition” value is 30.7%. Still for that read-out and setting: in the case of `CCCCNC(=S)Nc1ccc([N+](=O)[O-])cc1` it was -9.38%. The same measure, in the same setting: the value for `CC(=O)NC(CCS(C)(=O)=O)C(=O)Nc1ccc(Cl)c(Cl)c1` (centres undefined) was -4.89%.

As to `C=C1C(=O)C2=CC1CCC(=O)C1(C)CCC(OC(C)=O)C(C)(C)C1CC2O` (centres undefined), the “activity change, negative = inhibition” value is -98.8%. Same read-out and setting: the value for `O=C(NCC1CCOCC1)c1ccc(OC2CCN(Cc3ccccn3)CC2)cc1` was 14.1%; that for `CCc1ccc(/C=N/NC(=O)c2ccccn2)cc1` was -0.532%; that for `Cc1ccsc1-c1nc(CSCC(=O)N2CCN(c3ccccc3)CC2)c(C)o1` was 44.4%. Consider `CCCSc1nc2cc(S(=O)(=O)N3CCOCC3)ccc2n1CC`, for which the “activity change, negative = inhibition” value was 19.4%. As for `CC(C)OCCCNC(=O)C1CCC(CNS(=O)(=O)c2ccccc2)CC1` (centres undefined), the “activity change, negative = inhibition” value was -9.46%. Consider `NC1=NC(=O)NC1(c1ccccc1)c1ccccc1`, for which the “activity change, negative = inhibition” value is 2.06%. Regarding `Cc1cc(=S)[nH]c2ccccc12`, the “activity change, negative = inhibition” value is 3.44%. With `CCOCCCn1c(=S)[nH]c2ncccc2c1=O`, the “activity change, negative = inhibition” value is -10.1%. Same read-out and setting: the value for `C=CCn1c(O)c(N=NC(=S)Nc2cccc(C)c2)c2ccccc21` was 18.7%; that for `Cn1nc(-c2ccc(N3CCOCC3)c(NS(=O)(=O)c3ccccc3)c2)c2ccccc2c1=O` was 24.4%. The same measure, in the same setting: the value for `COc1cccc(/C=N/Nc2nc3ccccc3[nH]2)c1O` was -89.9%; that for `CCN(CC)S(=O)(=O)c1ccc(N/N=C/c2ccc(O)cc2O)nc1` was -89.9%; that for `CCN(CC)c1ccc(/C=N/NC(=O)c2ccc3nc[nH]c3c2)c(O)c1` was -65.3%.

`C(=N\Nc1nc2ccccc2[nH]1)/c1cccc2nccnc12`: the “activity change, negative = inhibition” value is 30.3%. On the same count and under the same terms, the value for `Cc1ccc(/C=C/c2nc3ccccc3c(=O)[nH]2)cc1` was -9.47%; that for `CCN(CC)c1ccc(NC(=O)c2cccc(F)c2)c(C)c1` was 163%. As to `Cc1cc(C)cc(C(=O)NCCC(=O)NCc2cc(=O)n(C)c(=O)n2C)c1`, the “activity change, negative = inhibition” value was 15.2%.

`O=C(CSc1nnc(-c2cccc(S(=O)(=O)N3CCOCC3)c2)n1C1CCCCCC1)NCc1ccccc1`: the “activity change, negative = inhibition” value is 20.6%. Consider `CN(C)CC(C)(C)CNS(=O)(=O)c1ccc(OC(F)(F)F)cc1`, for which the “activity change, negative = inhibition” value was 13.2%. Take `COc1ccc2[nH]c3c(=O)n(CCCCC(=O)N4CCC(C(N)=O)CC4)c(=S)[nH]c3c2c1`: the “activity change, negative = inhibition” value was 21.2%. Consider `COc1ccc2cc(C(N)=O)/c(=N\NC(=O)c3ccccc3)oc2c1`, for which the “activity change, negative = inhibition” value was -14.7%. Still for that read-out and setting: the value for `CN(C)/C=C/C(=O)c1ccc2noc(-c3ccccc3)c2c1` was -15.5%; that for `N#Cc1c(NC(=O)CCCC(=O)O)sc2c1CCCCC2` was 9.82%; that for `CC(C)[C@H](N[C@@H](C)c1ccccc1)c1c(O)ccc2ccccc12` was -4.13%. Same read-out and setting: the value for `CC(=O)c1c(C)[nH]c(C(=O)Nc2ccc(C)cn2)c1C` was 39.2%; that for `COc1ccc(Nc2oc(COc3ccccc3OC)nc2C#N)cc1` was 20.2%. Regarding `COc1cc2nc(NC(=O)c3ccco3)sc(=O)c2cc1OC`, the “activity change, negative = inhibition” value is -12.1%.
